PubChem BioAssay (NCATS)
Inconclusive results are not listed. A call without a number means that no potency is given here. Values without a mark were called inactive. Activity calls are given as the source filed them. The call rests on the fitted dose curve; in most records, active means well fitted cell-killing curve with a large enough effect; inconclusive means small, poorly fitted or top-dose-only effect; inactive means flat fitted curve, though single readings scatter.

Assay: qHTS of pediatric cancer cell lines to identify multiple opportunities for drug repurposing: Primary screen for Rh18 cells (AID 1347102); further: nearly all actives have a fitted effect of over 65% in size
Conditions: Rh18 rhabdomyosarcoma viability, CellTiter-Glo luminescence, 48 h; series mostly up to 46 µM
Source text: Drug repurposing or repositioning has been offered as a strategy for drug development in oncology programs. This approach has special potential for childhood cancers and other rare or orphan diseases, where the expected return on new drug development has been a disincentive to pharmaceuticals.
In this project we exploit the poly-pharmacology of drugs to discover new indications via phenotypic screening of a panel of 19 well-characterized cell lines derived from solid tumors seen in children and adolescents. The goal is to identify approved drugs with previously unrecognized anticancer properties that has the potential to reveal new mechanisms and biological processes involved in carcinogenesis or drug resistance. We employed a titration-based paradigm (quantitative high-throughput screening or qHTS), where all compounds were tested at multiple concentrations for their effect on cell viability. Concentration-response curves (CRCs) were derived directly from the primary screen, and both potency and efficacy values were used to identify compounds with robust bioactivity profiles. We screened the NIH Chemical Genomics Center (NCGC) Pharmaceutical Collection (NPC) and Mechanism Interrogation Plate (MIPE) small molecule collections of approved and investigational compounds against these cell lines; and measured metabolically active cells after 48 hours of compound treatment as a proxy for cell viability.
Assay Submitter: Nathalia J. Martinez, National Center for Advancing Translational Sciences, National Institutes of Health, Rockville, MD, USA; email: natalia.martinez@nih.gov
[1] Shen, M et al. Quantitative high-throughput phenotypic screening of pediatric cancer cell lines identifies multiple opportunities for drug repurposing. Oncotarget 2017 Dec 19;9(4):4758-4772. PMID 29435139.
The cells were obtained from University of North Carolina (UNC), Pediatric Preclinical Testing Program (PPT), and Coriell Institute (CI).
qHTS cell viability assay:
Cells were assayed in growth media at a density of 500-1,000 cells/well. Five microliters of cells were dispensed into 1,536-well, white, solid-bottom, TC-treated plates (Greiner Bio One) using a multidrop dispenser and incubated at 37 degrees C, 5% CO2, under a humidified atmosphere for 5 hours. Twenty-three nanoliters of compounds and controls (neutral control DMSO or positive control bortezomib at final concentration of 2.3 µM) were subsequently transferred by Kalypsys pintool. For primary screens, the MIPE collection was tested at 11-point dilutions (final concentrations range from 0.78 nM to 46 µM) and the NPC collection at 8-point dilutions (final concentrations range from 0.59 nM to 46 µM). Compounds tested in follow-up screens were assayed at 11-point dilutions. Cells were incubated for 48 hours, followed by addition of 3 µL of CellTiter-Glo (Promega). After a 15 min incubation at room temperature, samples were analyzed for luminescence intensity using a ViewLux High-throughput CCD imager equipped with clear filters.
Potency means the concentration at half of the fitted maximal effect.

| Structure (SMILES) | Potency | activity change, negative = cytotoxic |
| --- | --- | --- |
| CNC(=O)Oc1ccc2c(c1)[C@]1(C)CCN(C)[C@@H]1N2C | inactive |  |
| CCN(CC)C(C)CN1c2ccccc2Sc2ccccc21 (stereo not given) | inactive |  |
| NC1CCN(c2cccc(Cl)n2)CC1 | inactive |  |
| O=C(O)CN1C(=O)c2cccc3cccc(c23)C1=O | inactive |  |
| C/C(=C(\CCOP(=O)(O)O)SC(=O)c1ccccc1)N(C=O)Cc1cnc(C)nc1N |  | 28.8% [at 4.84 µM] |
| CC(C(O)c1ccc(O)cc1)N1CCC(Cc2ccccc2)CC1 (stereo not given) | inactive |  |
| CCCCC(CC)COC(=O)c1ccccc1O (stereo not given) | inactive |  |
| COc1ccc2c(c1)C(=O)N(CCc1ccc(S(=O)(=O)NC(=O)NC3CCCCC3)cc1)C(=O)C2(C)C | inactive |  |
| CCOc1nc2cccc(C(=O)O)c2n1Cc1ccc(-c2ccccc2-c2nn[nH]n2)cc1 | inactive |  |
| CCC(=O)Nc1ccc(O)cc1 | inactive |  |
| C[C@@H]1CC[C@@]2(OC1)O[C@H]1C[C@H]3[C@@H]4CC[C@H]5C[C@@H](O)CC[C@]5(C)[C@H]4CC(=O)[C@]3(C)[C@H]1[C@@H]2C |  | 11.3% [at 4.84 µM] |
| CN(N=O)C(=O)N[C@@H]1[C@@H](O)[C@H](O)[C@@H](CO)O[C@@H]1O | inactive |  |
| CC(C)(C)C(=O)C(Oc1ccc(Cl)cc1)n1ccnc1 (stereo not given) | inactive |  |
| CC1=C(/C=C/C(C)=C/C=C/C(C)=C/C(=O)O)C(C)(C)CCC1 | inactive |  |
| CCOC(CN1CCN(CC(C)C(=O)c2ccccc2)CC1)c1ccccc1 (stereo not given) | inactive |  |
| O=C(O)[C@@H]1CSCN1 | inactive |  |
| CCCCC/C(C=O)=C\c1ccccc1 | inactive |  |
| Nc1ccc(S(=O)(=O)NC(=O)c2ccccc2)cc1 | inactive |  |
| Oc1cn2c(n1)Nc1ccc(Cl)c(Cl)c1C2 | inactive |  |
| CCCCc1ncc(/C=C(\Cc2cccs2)C(=O)O)n1Cc1ccc(C(=O)O)cc1 | inactive |  |

| Structure (SMILES) | Potency | activity change, negative = cytotoxic |
| --- | --- | --- |
| C[C@H]1O[C@H](O[C@H]2[C@H](O)[C@@H](O)[C@@H](O[C@H]3[C@H](O)[C@@H](O)[C@H](O)O[C@@H]3CO)O[C@@H]2CO)[C@H](O)[C@@H](O)[C@@H]1N[C@H]1C=C(CO)[C@@H](O)[C@H](O)[C@H]1O | inactive |  |
| CCCOC(=O)c1ccccc1 | inactive |  |
| CN(C)CC[C@@H](c1ccc(Cl)cc1)c1ccccn1 | inactive |  |
| O=c1[nH]cnc2c1ncn2[C@@H]1O[C@H](CO)[C@@H](O)[C@H]1O | inactive |  |
| C[C@]12CC[C@@H]3c4ccc(O)cc4CC[C@H]3[C@@H]1CCC2=O | inactive |  |
| COc1cc(C)c(Cc2cnc(N)nc2N)cc1OC | inactive |  |
| Nc1nc2c(ncn2CCC(CO)CO)c(=O)[nH]1 | inactive |  |
| CC(C)(C)C(=O)NCCCC(=O)O | inactive |  |
| Cc1cc(C(C#N)c2ccc(Cl)cc2)c(Cl)cc1NC(=O)c1cc(I)cc(I)c1O (stereo not given) | inactive |  |
| O=c1cc[nH]c(=S)[nH]1 | inactive |  |
| OCC(O)CN1CCN(c2ccccc2)CC1 (stereo not given) | inactive |  |
| NCC(=O)CCC(=O)O | inactive |  |
| CCCCCCCCCCCCCCCC(=O)NCCO | inactive |  |
| [Cl][In]([Cl])[Cl] | inactive |  |
| CO/N=C(\C(=O)N[C@@H]1C(=O)N2C(C(=O)O)=C(CSc3nc(=O)c(O)nn3C)CS[C@H]12)c1csc(N)n1 | inactive |  |
| CCCCN(CCCC)CC(O)c1cc(Cl)cc2c1-c1ccc(Cl)cc1/C2=C/c1ccc(Cl)cc1 (stereo not given) | 21.1 µM (active) |  |
| Cc1cccc(C)c1NC(=O)CN(CC(=O)O)CC(=O)O | inactive |  |
| Cc1ccc(C(C)C)cc2c(C)ccc1-2 | inactive |  |
| CC1=C(CC(=O)O)c2cc(F)ccc2/C1=C\c1ccc(S(C)=O)cc1 (stereo not given) | inactive |  |
| c1ccc2c(CC3=NCCN3)cccc2c1 | inactive |  |
